# Measured values as given in paper PMC7862700, “An all-to-all approach to the identification of sequence-specific readers for epigenetic DNA modifications on cytosine”.
# Columns and labels:
# Experiment in all cases: DAPPL (digital affinity profiling via proximity ligation, sequencing); 10 mM Tris-HCl pH 7.5, 50 mM NaCl, 1 mM DTT, 4% glycerol, room temperature, 30 min; GST-TFs on glutathione beads, 16-mer random dsDNA library, 0.1% formaldehyde crosslink after washing; high values mean tight binding
# [1] = target: T1, FLI1 (Homo sapiens, UniProt Q01543 1-452); details: protein: recombinant; tags: N-terminal GST; dsDNA, one strand shown
# T1 sequence: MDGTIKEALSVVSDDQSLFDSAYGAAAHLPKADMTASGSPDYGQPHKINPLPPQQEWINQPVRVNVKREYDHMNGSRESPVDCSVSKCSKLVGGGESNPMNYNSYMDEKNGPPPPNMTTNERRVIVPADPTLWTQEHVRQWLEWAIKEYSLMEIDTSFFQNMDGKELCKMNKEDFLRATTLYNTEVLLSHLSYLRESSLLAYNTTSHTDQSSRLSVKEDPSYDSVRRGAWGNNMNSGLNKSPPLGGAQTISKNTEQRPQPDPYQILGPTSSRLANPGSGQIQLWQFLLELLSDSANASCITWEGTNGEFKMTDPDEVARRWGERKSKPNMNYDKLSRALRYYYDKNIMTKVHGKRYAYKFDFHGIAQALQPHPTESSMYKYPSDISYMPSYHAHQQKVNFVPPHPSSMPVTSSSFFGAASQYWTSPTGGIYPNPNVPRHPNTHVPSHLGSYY
# Procedure, shortened: (§1)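 The binding signal reported is, for every hexamer, its read frequency for a factor over its read frequency for the tag-only sample. Reads came from pools of yeast-expressed, GST-fused human transcription factors on glutathione beads, barcoded with DNA and mixed with that sample, which were incubated with 200 nmole of a random double-stranded 16-mer DNA library in Tris/NaCl/DTT/glycerol buffer at room temperature for 30 min. After washing, the pools were crosslinked with 0.1% formaldehyde, proximity-ligated with BsaI/T4 ligase for 1 h at 37 °C, PCR-amplified and sequenced on an Illumina NextSeq500.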
# [2] = target: T2, ELK1 (Homo sapiens, UniProt P19419 1-428); details: protein: recombinant; tags: N-terminal GST; dsDNA, one strand shown
# T2 sequence: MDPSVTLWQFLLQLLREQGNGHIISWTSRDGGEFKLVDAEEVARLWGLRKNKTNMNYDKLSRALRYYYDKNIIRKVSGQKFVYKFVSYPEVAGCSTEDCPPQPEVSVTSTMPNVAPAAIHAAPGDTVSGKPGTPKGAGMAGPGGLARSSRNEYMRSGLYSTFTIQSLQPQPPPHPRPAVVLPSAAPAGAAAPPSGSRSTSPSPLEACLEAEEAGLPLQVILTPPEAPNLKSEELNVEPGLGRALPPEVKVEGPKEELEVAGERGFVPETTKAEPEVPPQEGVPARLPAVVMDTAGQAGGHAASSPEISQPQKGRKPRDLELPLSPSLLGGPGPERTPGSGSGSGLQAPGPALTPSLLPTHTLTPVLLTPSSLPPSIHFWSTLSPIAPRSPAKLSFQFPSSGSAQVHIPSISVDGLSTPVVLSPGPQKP
# Procedure, shortened: as §1
# [3] = target: T3, GABPA (Homo sapiens, UniProt Q06546 1-454); details: protein: recombinant; tags: N-terminal GST; dsDNA, one strand shown
# T3 sequence: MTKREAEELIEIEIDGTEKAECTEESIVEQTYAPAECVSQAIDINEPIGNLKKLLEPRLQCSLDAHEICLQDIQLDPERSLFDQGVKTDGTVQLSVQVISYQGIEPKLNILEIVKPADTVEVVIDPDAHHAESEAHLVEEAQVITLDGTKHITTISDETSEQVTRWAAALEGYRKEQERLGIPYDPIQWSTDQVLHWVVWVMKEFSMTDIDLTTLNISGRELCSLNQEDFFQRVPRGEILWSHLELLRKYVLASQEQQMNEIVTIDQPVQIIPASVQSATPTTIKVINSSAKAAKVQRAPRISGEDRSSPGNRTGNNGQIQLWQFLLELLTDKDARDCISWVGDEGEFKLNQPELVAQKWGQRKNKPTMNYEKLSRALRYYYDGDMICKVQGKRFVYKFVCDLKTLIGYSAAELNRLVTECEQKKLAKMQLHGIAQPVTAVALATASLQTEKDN
# Procedure, shortened: as §1
# [4] = target: T4, ERG (Homo sapiens, UniProt P11308 1-479); details: protein: recombinant; tags: N-terminal GST; dsDNA, one strand shown
# T4 sequence: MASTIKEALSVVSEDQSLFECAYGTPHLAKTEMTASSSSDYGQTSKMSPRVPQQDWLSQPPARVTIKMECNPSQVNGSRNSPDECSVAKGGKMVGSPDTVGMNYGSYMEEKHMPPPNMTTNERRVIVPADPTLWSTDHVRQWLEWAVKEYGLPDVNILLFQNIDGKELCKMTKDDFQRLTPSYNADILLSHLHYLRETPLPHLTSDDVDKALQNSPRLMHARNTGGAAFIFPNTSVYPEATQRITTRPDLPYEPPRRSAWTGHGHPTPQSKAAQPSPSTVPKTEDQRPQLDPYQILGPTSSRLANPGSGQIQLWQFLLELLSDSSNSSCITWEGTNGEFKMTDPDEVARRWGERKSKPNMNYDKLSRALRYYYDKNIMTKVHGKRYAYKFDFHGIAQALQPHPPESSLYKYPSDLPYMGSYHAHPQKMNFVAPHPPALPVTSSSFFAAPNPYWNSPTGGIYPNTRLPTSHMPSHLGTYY
# Procedure, shortened: as §1
# [5] = target: ELF1 (Homo sapiens, UniProt P32519 1-619); details: protein: recombinant; tags: N-terminal GST; dsDNA, one strand shown
# Sequence of ELF1 (P32519 whole entry): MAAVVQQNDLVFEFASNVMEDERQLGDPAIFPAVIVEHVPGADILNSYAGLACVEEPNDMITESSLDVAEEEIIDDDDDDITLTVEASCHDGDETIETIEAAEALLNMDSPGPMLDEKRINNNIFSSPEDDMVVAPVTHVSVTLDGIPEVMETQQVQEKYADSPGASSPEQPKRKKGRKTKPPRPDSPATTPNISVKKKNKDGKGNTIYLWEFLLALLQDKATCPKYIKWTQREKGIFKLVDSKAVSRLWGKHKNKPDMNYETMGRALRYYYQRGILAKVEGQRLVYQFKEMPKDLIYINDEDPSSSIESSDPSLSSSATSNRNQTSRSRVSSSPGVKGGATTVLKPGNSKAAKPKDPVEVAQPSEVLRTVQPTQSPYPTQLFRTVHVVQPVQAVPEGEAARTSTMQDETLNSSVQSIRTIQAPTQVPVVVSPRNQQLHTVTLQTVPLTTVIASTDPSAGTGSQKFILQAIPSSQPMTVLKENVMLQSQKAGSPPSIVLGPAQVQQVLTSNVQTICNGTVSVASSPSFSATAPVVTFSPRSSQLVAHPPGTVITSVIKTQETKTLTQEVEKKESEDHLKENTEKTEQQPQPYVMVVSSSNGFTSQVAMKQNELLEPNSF
# Procedure, shortened: as §1
# [6] = target: T5, EHF (Homo sapiens, UniProt Q9NZC4 1-300); details: protein: recombinant; tags: N-terminal GST; dsDNA, one strand shown
# T5 sequence: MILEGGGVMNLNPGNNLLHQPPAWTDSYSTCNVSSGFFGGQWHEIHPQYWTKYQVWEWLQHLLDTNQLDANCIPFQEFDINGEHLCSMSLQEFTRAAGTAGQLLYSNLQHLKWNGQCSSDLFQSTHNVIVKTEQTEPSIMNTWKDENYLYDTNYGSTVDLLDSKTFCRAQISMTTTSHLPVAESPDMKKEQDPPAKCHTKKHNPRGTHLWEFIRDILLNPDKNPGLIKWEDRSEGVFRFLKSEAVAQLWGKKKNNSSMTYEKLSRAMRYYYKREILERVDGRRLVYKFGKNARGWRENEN
# Procedure, shortened: as §1
# [7] = target: SPI1 (Homo sapiens, UniProt P17947 1-270); details: protein: recombinant; tags: N-terminal GST; dsDNA, one strand shown
# Procedure, shortened: as §1
# [8] = target: SPIB (Homo sapiens, UniProt Q01892 1-262); details: protein: recombinant; tags: N-terminal GST; dsDNA, one strand shown
# Sequence of SPIB (Q01892 whole entry): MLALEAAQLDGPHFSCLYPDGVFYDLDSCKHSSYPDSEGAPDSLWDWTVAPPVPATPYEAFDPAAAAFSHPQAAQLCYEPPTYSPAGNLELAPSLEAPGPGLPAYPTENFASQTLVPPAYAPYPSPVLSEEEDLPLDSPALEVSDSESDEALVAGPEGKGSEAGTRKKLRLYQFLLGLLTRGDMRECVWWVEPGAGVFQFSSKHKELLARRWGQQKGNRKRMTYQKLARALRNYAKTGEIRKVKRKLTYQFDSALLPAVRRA
# Procedure, shortened: as §1
# [9] = target: T6, ELK3 (Homo sapiens, UniProt P41970 1-407); details: protein: recombinant; tags: N-terminal GST; dsDNA, one strand shown
# T6 sequence: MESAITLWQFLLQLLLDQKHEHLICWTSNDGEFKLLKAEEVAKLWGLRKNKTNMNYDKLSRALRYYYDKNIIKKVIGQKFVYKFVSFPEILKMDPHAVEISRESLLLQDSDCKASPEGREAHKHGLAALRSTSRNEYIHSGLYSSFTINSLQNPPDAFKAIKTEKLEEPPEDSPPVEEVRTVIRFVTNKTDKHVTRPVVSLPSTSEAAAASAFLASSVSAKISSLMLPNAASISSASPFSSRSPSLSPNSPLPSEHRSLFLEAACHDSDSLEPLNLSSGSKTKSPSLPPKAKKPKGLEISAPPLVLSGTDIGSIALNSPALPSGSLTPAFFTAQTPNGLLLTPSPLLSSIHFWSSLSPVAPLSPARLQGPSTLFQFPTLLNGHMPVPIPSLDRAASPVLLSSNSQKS
# Procedure, shortened: as §1
# [10] = target: T7, FEV (Homo sapiens, UniProt Q99581 1-238); details: protein: recombinant; tags: N-terminal GST; dsDNA, one strand shown
# T7 sequence: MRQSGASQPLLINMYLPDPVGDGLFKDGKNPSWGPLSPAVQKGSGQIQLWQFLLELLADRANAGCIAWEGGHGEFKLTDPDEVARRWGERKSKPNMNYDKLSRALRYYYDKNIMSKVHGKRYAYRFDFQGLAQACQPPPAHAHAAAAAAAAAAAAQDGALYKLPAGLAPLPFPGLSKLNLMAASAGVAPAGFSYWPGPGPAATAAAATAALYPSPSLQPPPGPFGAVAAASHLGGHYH
# Procedure, shortened: as §1
# [11] = target: ETV5 (Homo sapiens, UniProt P41161 1-510); details: protein: recombinant; tags: N-terminal GST; dsDNA, one strand shown
# Sequence of ETV5 (P41161 whole entry): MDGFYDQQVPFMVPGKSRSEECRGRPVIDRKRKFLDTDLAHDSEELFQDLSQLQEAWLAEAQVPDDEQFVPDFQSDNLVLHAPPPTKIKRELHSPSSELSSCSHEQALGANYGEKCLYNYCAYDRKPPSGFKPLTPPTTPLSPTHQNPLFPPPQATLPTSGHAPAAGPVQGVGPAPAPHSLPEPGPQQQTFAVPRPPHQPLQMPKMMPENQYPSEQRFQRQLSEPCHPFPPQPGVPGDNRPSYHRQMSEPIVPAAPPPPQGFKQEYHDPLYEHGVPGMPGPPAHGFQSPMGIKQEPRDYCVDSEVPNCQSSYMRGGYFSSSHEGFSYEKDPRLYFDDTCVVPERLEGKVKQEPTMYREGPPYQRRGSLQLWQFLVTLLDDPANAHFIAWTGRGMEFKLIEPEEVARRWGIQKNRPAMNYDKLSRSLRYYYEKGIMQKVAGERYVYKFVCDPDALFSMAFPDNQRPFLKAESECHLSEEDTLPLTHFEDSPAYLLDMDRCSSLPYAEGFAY
# Procedure, shortened: as §1
# [12] = target: HSF1 (Homo sapiens, UniProt Q00613 1-529); details: protein: recombinant; tags: N-terminal GST; chain copies: 3; dsDNA, one strand shown
# Sequence of HSF1 (Q00613 whole entry): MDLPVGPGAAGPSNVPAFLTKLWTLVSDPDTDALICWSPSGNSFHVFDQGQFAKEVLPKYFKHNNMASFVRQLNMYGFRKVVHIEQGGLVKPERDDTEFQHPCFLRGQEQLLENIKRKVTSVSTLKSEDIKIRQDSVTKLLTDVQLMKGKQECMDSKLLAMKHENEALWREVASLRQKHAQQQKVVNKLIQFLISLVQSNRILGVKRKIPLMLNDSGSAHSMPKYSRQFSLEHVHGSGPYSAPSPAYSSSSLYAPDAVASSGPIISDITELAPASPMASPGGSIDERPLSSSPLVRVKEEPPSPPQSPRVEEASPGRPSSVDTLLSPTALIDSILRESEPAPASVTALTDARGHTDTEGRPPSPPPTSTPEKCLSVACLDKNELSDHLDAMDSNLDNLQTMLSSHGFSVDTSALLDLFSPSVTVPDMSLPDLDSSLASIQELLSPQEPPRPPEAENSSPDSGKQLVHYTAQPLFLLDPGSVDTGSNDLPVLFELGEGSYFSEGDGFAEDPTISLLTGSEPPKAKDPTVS
# Procedure, shortened: as §1
# [13] = target: T8, SPIC (Homo sapiens, UniProt Q8N5J4 1-248); details: protein: recombinant; tags: N-terminal GST; dsDNA, one strand shown
# T8 sequence: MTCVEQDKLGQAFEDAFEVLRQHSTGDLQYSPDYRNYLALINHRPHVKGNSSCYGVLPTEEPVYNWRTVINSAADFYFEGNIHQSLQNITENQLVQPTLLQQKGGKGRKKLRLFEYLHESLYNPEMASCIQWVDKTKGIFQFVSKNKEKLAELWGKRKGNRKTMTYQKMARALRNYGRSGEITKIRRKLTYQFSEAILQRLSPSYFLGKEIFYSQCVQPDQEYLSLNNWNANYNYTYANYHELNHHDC
# Procedure, shortened: as §1
# [14] = target: ELF4 (Homo sapiens, UniProt Q99607 1-663); details: protein: recombinant; tags: N-terminal GST; dsDNA, one strand shown
# Sequence of ELF4 (Q99607 whole entry): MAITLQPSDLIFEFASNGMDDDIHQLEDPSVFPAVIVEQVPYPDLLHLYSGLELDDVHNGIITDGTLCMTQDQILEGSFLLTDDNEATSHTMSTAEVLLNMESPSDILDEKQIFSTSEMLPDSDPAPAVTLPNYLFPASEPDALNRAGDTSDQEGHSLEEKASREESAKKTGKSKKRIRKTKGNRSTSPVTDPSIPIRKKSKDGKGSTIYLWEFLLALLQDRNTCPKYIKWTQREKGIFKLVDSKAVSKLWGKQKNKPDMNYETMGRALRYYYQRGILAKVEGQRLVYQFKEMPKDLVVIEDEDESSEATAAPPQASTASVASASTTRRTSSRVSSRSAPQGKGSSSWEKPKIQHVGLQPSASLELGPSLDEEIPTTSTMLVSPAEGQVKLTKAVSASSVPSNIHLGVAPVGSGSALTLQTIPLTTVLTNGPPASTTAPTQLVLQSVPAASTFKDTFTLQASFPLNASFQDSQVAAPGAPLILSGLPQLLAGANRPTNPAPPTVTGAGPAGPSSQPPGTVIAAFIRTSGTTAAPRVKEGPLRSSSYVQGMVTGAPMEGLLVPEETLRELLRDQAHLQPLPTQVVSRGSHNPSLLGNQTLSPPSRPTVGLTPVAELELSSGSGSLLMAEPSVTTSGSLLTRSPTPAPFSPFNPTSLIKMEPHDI
# Procedure, shortened: as §1
# [15] = target: T9, ELK4 (Homo sapiens, UniProt P28324-2 1-405); details: protein: recombinant; tags: N-terminal GST; dsDNA, one strand shown
# T9 sequence: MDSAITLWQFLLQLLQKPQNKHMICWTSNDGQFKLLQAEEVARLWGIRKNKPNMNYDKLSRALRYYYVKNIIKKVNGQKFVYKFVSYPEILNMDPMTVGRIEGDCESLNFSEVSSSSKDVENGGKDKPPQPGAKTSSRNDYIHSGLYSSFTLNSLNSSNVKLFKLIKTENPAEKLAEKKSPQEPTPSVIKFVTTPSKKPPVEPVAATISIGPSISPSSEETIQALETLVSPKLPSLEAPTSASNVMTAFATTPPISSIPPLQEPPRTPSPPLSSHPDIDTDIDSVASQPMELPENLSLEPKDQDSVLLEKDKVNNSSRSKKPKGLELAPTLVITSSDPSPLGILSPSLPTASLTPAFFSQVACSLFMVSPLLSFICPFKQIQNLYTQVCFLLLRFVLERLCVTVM
# Procedure, shortened: as §1
# [16] = target: T10, ETV2 (Homo sapiens, UniProt O00321 1-342); details: protein: recombinant; tags: N-terminal GST; dsDNA, one strand shown
# T10 sequence: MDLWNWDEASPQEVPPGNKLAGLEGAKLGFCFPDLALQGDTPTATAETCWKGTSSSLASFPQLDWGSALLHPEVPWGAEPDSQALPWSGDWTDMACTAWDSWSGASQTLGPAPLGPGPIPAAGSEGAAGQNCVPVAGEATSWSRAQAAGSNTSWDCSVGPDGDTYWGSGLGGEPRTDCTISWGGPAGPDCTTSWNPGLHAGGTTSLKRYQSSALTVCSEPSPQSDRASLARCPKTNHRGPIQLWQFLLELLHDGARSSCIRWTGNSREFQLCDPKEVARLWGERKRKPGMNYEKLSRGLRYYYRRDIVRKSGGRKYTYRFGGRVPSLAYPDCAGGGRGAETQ
# Procedure, shortened: as §1
# [17] = target: T11, ELF3 (Homo sapiens, UniProt P78545 1-371); details: protein: recombinant; tags: N-terminal GST; dsDNA, one strand shown
# T11 sequence: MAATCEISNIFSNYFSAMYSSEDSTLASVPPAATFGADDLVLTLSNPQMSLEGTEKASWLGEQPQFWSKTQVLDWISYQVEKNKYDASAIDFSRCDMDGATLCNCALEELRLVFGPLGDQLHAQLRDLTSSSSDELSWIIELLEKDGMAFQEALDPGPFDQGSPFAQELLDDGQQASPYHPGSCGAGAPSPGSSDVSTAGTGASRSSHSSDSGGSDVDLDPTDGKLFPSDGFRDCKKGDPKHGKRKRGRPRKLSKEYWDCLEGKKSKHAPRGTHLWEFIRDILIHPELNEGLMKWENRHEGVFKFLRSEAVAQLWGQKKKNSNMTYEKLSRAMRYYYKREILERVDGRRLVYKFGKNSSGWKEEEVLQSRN
# Procedure, shortened: as §1
# [18] = target: CRX (Homo sapiens, UniProt O43186 1-299); details: protein: recombinant; tags: N-terminal GST; dsDNA, one strand shown
# Sequence of CRX (O43186 whole entry): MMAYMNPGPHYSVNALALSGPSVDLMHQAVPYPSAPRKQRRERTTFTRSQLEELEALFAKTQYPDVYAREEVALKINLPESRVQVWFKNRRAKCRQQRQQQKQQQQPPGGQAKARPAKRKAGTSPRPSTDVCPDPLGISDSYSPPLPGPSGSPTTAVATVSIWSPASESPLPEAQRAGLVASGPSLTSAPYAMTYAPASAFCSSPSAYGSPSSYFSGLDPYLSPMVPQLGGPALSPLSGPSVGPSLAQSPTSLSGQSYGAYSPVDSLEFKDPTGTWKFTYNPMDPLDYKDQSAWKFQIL
# Procedure, shortened: as §1
# [19] = target: ETV1 (Homo sapiens, UniProt P50549 1-477); details: protein: recombinant; tags: N-terminal GST; dsDNA, one strand shown
# Sequence of ETV1 (P50549 whole entry): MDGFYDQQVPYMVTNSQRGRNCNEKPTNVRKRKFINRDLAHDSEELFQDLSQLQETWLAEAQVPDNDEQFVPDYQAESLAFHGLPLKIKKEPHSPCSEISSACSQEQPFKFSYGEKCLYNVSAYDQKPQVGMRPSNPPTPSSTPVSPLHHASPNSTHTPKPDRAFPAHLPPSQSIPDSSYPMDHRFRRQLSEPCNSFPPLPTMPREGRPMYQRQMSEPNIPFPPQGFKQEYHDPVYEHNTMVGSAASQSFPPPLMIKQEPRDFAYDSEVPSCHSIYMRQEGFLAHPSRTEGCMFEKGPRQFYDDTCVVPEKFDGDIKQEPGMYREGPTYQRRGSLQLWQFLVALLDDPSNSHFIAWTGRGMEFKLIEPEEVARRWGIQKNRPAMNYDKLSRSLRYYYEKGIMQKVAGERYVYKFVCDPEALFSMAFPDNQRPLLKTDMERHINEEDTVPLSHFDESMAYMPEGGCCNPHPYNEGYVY
# Procedure, shortened: as §1
sequence,measurement,setting,value
AAAAAA,binding signal,[1],"1.29 fold enrichment (6-mer frequency, TF over GST control)"
same,binding signal,[2],"1.28 fold enrichment (6-mer frequency, TF over GST control)"
same,binding signal,[3],"1.3 fold enrichment (6-mer frequency, TF over GST control)"
same,binding signal,[4],"1.2 fold enrichment (6-mer frequency, TF over GST control)"
same,binding signal,[5],"1.32 fold enrichment (6-mer frequency, TF over GST control)"
same,binding signal,[6],"1.45 fold enrichment (6-mer frequency, TF over GST control)"
same,binding signal,[7],"1.52 fold enrichment (6-mer frequency, TF over GST control)"
same,binding signal,[8],"1.4 fold enrichment (6-mer frequency, TF over GST control)"
same,binding signal,[9],"1.41 fold enrichment (6-mer frequency, TF over GST control)"
same,binding signal,[10],"1.37 fold enrichment (6-mer frequency, TF over GST control)"
same,binding signal,[11],"1.35 fold enrichment (6-mer frequency, TF over GST control)"
same,binding signal,[12],"1.41 fold enrichment (6-mer frequency, TF over GST control)"
same,binding signal,[13],"1.29 fold enrichment (6-mer frequency, TF over GST control)"
same,binding signal,[14],"1.37 fold enrichment (6-mer frequency, TF over GST control)"
same,binding signal,[15],"1.23 fold enrichment (6-mer frequency, TF over GST control)"
same,binding signal,[16],"1.35 fold enrichment (6-mer frequency, TF over GST control)"
same,binding signal,[17],"1.26 fold enrichment (6-mer frequency, TF over GST control)"
same,binding signal,[18],"1.22 fold enrichment (6-mer frequency, TF over GST control)"
same,binding signal,[19],"1.27 fold enrichment (6-mer frequency, TF over GST control)"
